Activity calls are given as the source filed them. Rule for the calls: active = hit-call score of the fitted dose curve at least 0.9, where 1 is the maximum; inactive = score below 0.9.
Legend:
Conditions in all cases: mRNA level, 48 h; actives raise or lower the signal
[1] = read-out: Interleukin 6 (IL6), IL6 (gene 3569); assay: LTEA_HepaRG_IL6: Life Technologies and Expression Analysis (LTEA) Assay for Interleukin 6 (IL6) using HepaRG (AID 2283509)
Summary of the method: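 qRT-PCR read-out of IL6 transcript, normalized to three housekeeping genes, after 48 h chemical exposure of HepaRG cells; 8-point half-log series, top 100 uM, 0.5% DMSO vehicle. Bidirectional curve fitting against DMSO baseline.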

[2] = read-out: Interleukin 6 Receptor (IL6R), IL6R (gene 3570); assay: LTEA_HepaRG_IL6R: Life Technologies and Expression Analysis (LTEA) Assay for Interleukin 6 Receptor (IL6R) using HepaRG (AID 2283510)
Summary of the method: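 IL6R transcript level by qRT-PCR after 48 h chemical exposure (8-point, half-log, max 100 uM, 0.5% DMSO vehicle) of HepaRG cells in serum-free induction medium. Normalized to three housekeeping genes; curves fitted in both directions relative to DMSO.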

[3] = read-out: Potassium channel subfamily K member 1 (KCNK1), KCNK1 (gene 3775); assay: LTEA_HepaRG_KCNK1: Life Technologies and Expression Analysis (LTEA) Assay for Potassium channel subfamily K member 1 (KCNK1) using HepaRG (AID 2283511)
Summary of the method: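 HepaRG, 48 h exposure, 8-pt half-log series top 100 uM, 0.5% DMSO vehicle, duplicates. Readout: KCNK1 transcript by qRT-PCR (Fluidigm array), housekeeping-normalized; bidirectional curve fit relative to DMSO baseline.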

[4] = read-out: Keratin 19 (KRT19), KRT19 (gene 3880); assay: LTEA_HepaRG_KRT19: Life Technologies and Expression Analysis (LTEA) Assay for Keratin 19 (KRT19) using HepaRG (AID 2283512)
Summary of the method: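 Readout is qRT-PCR of KRT19 mRNA, normalized to ACTB, GAPDH and POLR2A, from HepaRG cells treated 48 h with eight-point half-log dilutions topping at 100 uM. Activity in either direction is scored relative to 0.5% DMSO vehicle.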

[5] = read-out: JUN Transcription Factor, JUN (gene 3725); assay: LTEA_HepaRG_JUN: Life Technologies and Expression Analysis (LTEA) Assay for JUN Transcription Factor using HepaRG (AID 2283513)
Summary of the method: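 mRNA measured by TaqMan qRT-PCR after 48 h chemical exposure of HepaRG cultures; normalization to three housekeeping genes. Duplicate eight-point half-log curves from 100 uM in 0.5% DMSO; gain or loss fitted against DMSO baseline.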

[6] = read-out: Lipase C (LIPC), LIPC (gene 3990); assay: LTEA_HepaRG_LIPC: Life Technologies and Expression Analysis (LTEA) Assay for Lipase C (LIPC) using HepaRG (AID 2283514)
Summary of the method: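 HepaRG, 48 h exposure, 8-pt half-log series from 100 uM in 0.5% DMSO, duplicates. Readout: LIPC mRNA by Fluidigm qRT-PCR, housekeeping-normalized (ACTB/GAPDH/POLR2A). Gain or loss fitted bidirectionally against DMSO baseline.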

[7] = read-out: Lipoprotein lipase (LPL), LPL (gene 4023); assay: LTEA_HepaRG_LPL: Life Technologies and Expression Analysis (LTEA) Assay for Lipoprotein lipase (LPL) using HepaRG (AID 2283515)
Summary of the method: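 HepaRG, 48 h exposure, 8-pt half-log dilutions from 100 uM, 0.5% DMSO vehicle, duplicates; qRT-PCR (Fluidigm array) of LPL mRNA vs housekeeping genes; bidirectional curve fit relative to DMSO baseline.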

[8] = read-out: MicroRNA 122 (MIR122), gene 406906; assay: LTEA_HepaRG_MIR122: Life Technologies and Expression Analysis (LTEA) Assay for MicroRNA 122 (MIR122) using HepaRG (AID 2283516); note: the transcript read is the microRNA miR-122
Summary of the method: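 Expression measured by microfluidic qRT-PCR with three housekeeping genes for normalisation, after 48 h treatment of HepaRG cultures. Eight concentrations (top 100 uM, half-log steps, 0.5% DMSO vehicle) in duplicate; gain or loss fitted relative to vehicle.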

[9] = read-out: matrix metalloproteinase-10 (MMP10), MMP10 (gene 4319); assay: LTEA_HepaRG_MMP10: Life Technologies and Expression Analysis (LTEA) Assay for matrix metalloproteinase-10 (MMP10) using HepaRG (AID 2283517)
Summary of the method: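 Transcript levels come from Fluidigm qRT-PCR normalized to three housekeeping genes, with curves fitted bidirectionally against 0.5% DMSO. Human HepaRG cells were dosed for 48 hours at concentrations up to 100 uM.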

MYC, MYC (gene 4609) = assay: LTEA_HepaRG_MYC: Life Technologies and Expression Analysis (LTEA) Assay for MYC using HepaRG (AID 2283518)
Summary of the method: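 Expression changes were scored by TaqMan qRT-PCR with ACTB, GAPDH and POLR2A normalization. Cultures in serum-free induction medium received duplicate 8-point concentration series, highest 100 uM, for 48 h; DMSO (0.5%) served as baseline.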

[10] = read-out: matrix metalloproteinase-3 (MMP3), MMP3 (gene 4314); assay: LTEA_HepaRG_MMP3: Life Technologies and Expression Analysis (LTEA) Assay for matrix metalloproteinase-3 (MMP3) using HepaRG (AID 2283519)
Summary of the method: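 qRT-PCR read-out of MMP3 mRNA (normalised to three housekeeping genes) in HepaRG liver cells after 48 h chemical exposure; 8-point half-log series, top 100 uM, 0.5% DMSO vehicle. Bidirectional curve fitting against DMSO baseline.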

[11] = read-out: Paternally Expressed 10 (PEG10), PEG10 (gene 23089); assay: LTEA_HepaRG_PEG10: Life Technologies and Expression Analysis (LTEA) Assay for Paternally Expressed 10 (PEG10) using HepaRG (AID 2283520)
Summary of the method: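 PEG10 transcript measured by Fluidigm qRT-PCR, normalized to three housekeeping genes, in HepaRG cells treated 48 h (highest 100 uM, half-log steps, 0.5% DMSO vehicle). Cells plated 48 h before switching to serum-free induction medium.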

[12] = read-out: Protein phosphatase 2A (PPP2R4), PTPA (gene 5524); assay: LTEA_HepaRG_PPP2R4: Life Technologies and Expression Analysis (LTEA) Assay for Protein phosphatase 2A (PPP2R4) using HepaRG (AID 2283522)
Summary of the method: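 Expression was quantified by Fluidigm qRT-PCR normalised to three housekeeping genes after 48 h treatment. Human HepaRG cells received an 8-point series from 100 µM downward by half-logs, in duplicate with 0.5% DMSO vehicle and 1 mM phenobarbital as induction control.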

[13] = read-out: Phosphatase and tensin (PTEN), PTEN (gene 5728); assay: LTEA_HepaRG_PTEN: Life Technologies and Expression Analysis (LTEA) Assay for Phosphatase and tensin (PTEN) using HepaRG (AID 2283523)
Summary of the method: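 HepaRG, 48 h exposure, 8-pt half-log series from 100 uM top, 0.5% DMSO vehicle, duplicates. Readout: Fluidigm qRT-PCR of PTEN transcript; housekeeping normalization (ACTB, GAPDH, POLR2A). Gain or loss fitted relative to DMSO baseline.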

[14] = read-out: solute carrier (SLC22A1), SLC22A1 (gene 6580); assay: LTEA_HepaRG_SLC22A1: Life Technologies and Expression Analysis (LTEA) Assay for solute carrier (SLC22A1) using HepaRG (AID 2283524)
Summary of the method: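 qRT-PCR readout (TaqMan, Fluidigm arrays) of SLC22A1 transcript, normalized to three housekeeping genes; bidirectional curve fit relative to 0.5% DMSO vehicle. Differentiated human HepaRG cells, 48 h chemical exposure, top concentration 100 uM, half-log steps, eight points.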

[15] = read-out: Pyruvate Dehydrogenase Kinase 4 (PDK4), PDK4 (gene 5166); assay: LTEA_HepaRG_PDK4: Life Technologies and Expression Analysis (LTEA) Assay for Pyruvate Dehydrogenase Kinase 4 (PDK4) using HepaRG (AID 2283525)
Summary of the method: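 HepaRG (human liver line), 48 h chemical exposure, 8-pt half-log CRC top 100 uM, 0.5% DMSO vehicle, duplicates. Readout: TaqMan qRT-PCR of PDK4 mRNA, housekeeping-normalized; gain/loss fit relative to DMSO baseline.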

[16] = read-out: NAD(P)H dehydrogenase [quinone] 1 (NQO1), NQO1 (gene 1728); assay: LTEA_HepaRG_NQO1: Life Technologies and Expression Analysis (LTEA) Assay for NAD(P)H dehydrogenase [quinone] 1 (NQO1) using HepaRG (AID 2283526)
Summary of the method: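 NQO1 transcript induction or loss measured by TaqMan qRT-PCR, referenced to three housekeeping genes and fitted bidirectionally against 0.5% DMSO. HepaRG cultures exposed 48 h, duplicate, eight-point half-log series, top 100 uM.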

[17] = read-out: Nuclear factor erythroid 2-related factor 2 (Homo sapiens) (UniProt Q16236); assay: LTEA_HepaRG_NFE2L2: Life Technologies and Expression Analysis (LTEA) Assay for Nuclear factor erythroid 2-related factor 2 (NFE2L2) Transcription Factor using HepaRG (AID 2283527);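 note: TaqMan qRT-PCR transcript level normalised to ACTB GAPDH and POLR2A housekeeping genes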
Summary of the method: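 HepaRG, 48 h dosing, 8-pt half-log series from 100 uM in 0.5% DMSO, duplicates. Read-out: NFE2L2 mRNA by qRT-PCR (ACTB/GAPDH/POLR2A normalization). Bidirectional curve fit vs DMSO baseline.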

[18] = read-out: succinate dehydrogenase complex iron sulfur subunit B (SDHB), SDHB (gene 6390); assay: LTEA_HepaRG_SDHB: Life Technologies and Expression Analysis (LTEA) Assay for succinate dehydrogenase complex iron sulfur subunit B (SDHB) using HepaRG (AID 2283528)
Summary of the method: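 HepaRG cells (~100,000/well, plated 48 h) exposed in duplicate for 48 h in serum-free induction medium to 8-point half-log series from 100 uM in 0.5% DMSO; mRNA by qRT-PCR normalised to ACTB, GAPDH, POLR2A; bidirectional fit versus DMSO.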

[19] = read-out: Signal transducer and activator of transcription 3 (Homo sapiens) (UniProt P40763); assay: LTEA_HepaRG_STAT3: Life Technologies and Expression Analysis (LTEA) Assay for Signal transducer and activator of transcription (STAT3) using HepaRG (AID 2283529)
Summary of the method: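 HepaRG, 48 h exposure, 8-pt half-log series (top 100 uM), 0.5% DMSO vehicle, duplicates. Readout: STAT3 transcript by Fluidigm qRT-PCR, housekeeping-normalized; bidirectional fit vs DMSO baseline.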

Measured: outcome

Nuclear factor erythroid 2-related factor 2 (Homo sapiens), sequence (Q16236 whole entry, looked up): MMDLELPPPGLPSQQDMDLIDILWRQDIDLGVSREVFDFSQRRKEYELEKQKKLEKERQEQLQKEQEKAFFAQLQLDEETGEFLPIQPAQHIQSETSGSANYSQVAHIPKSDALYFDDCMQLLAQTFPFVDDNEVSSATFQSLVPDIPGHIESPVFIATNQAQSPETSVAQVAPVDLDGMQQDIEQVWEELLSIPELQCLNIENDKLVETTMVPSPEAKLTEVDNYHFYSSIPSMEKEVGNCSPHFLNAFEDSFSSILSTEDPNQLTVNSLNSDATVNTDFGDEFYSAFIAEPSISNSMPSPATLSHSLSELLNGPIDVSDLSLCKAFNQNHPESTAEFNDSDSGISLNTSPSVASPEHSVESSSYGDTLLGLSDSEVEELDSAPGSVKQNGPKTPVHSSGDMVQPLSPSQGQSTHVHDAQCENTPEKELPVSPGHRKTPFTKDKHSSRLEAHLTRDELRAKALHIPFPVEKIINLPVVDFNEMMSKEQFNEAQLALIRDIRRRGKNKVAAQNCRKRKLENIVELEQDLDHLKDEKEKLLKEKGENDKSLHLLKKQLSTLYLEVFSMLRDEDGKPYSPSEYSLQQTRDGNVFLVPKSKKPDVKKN
Signal transducer and activator of transcription 3 (Homo sapiens), sequence (P40763 whole entry, looked up): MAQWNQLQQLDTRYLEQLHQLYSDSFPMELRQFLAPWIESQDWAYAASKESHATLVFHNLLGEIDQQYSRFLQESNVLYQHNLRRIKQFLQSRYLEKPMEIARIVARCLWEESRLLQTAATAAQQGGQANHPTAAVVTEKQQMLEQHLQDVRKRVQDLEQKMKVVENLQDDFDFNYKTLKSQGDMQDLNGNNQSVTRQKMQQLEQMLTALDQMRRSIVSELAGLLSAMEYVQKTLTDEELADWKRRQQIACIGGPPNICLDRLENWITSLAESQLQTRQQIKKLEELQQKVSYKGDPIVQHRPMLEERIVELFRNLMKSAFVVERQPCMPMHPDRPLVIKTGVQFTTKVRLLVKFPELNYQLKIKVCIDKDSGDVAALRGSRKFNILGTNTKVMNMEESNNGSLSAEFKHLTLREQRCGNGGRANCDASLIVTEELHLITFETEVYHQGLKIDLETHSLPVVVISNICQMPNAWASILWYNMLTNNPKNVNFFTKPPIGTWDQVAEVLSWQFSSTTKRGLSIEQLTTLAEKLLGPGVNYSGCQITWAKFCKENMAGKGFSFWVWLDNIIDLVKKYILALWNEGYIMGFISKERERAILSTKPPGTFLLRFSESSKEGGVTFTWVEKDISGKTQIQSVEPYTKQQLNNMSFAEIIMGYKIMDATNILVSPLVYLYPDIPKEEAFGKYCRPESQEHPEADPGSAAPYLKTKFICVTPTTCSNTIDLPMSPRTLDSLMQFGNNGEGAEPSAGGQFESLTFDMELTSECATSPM

CS(=O)(=O)OCCCCOS(C)(=O)=O
inactive: [1] | [2] | [3] | [4] | [5] | [6] | [7] | [8] | [9] | MYC, MYC (gene 4609) | [10] | [11] | [12] | [13] | [14] | [15] | [16] | [17] | [18] | [19]
